Inconclusive results are not listed. Activity calls are given as the source filed them. Unless noted, calls come from the whole dose curve; as a rule, active = well fitted curve in the direction sought with a large enough effect; inconclusive = small, poorly fitted or top-dose-only effect, or another doubt; inactive = no such curve, though single readings can be large; an effect the other way counts as inactive or inconclusive.

Experiment [1] in a line: qHTS Assay for Identification of Small Molecule Agonists for NFkB Signaling Pathway. (AID 624478).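 Note: compounds tested together with TNF alpha at its EC50 of 10 pM; 0% is about no effect.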 In short, it runs like this:
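ME-180 cervical carcinoma, stable NFkB-RE beta-lactamase reporter; 1000 cells/well, overnight attachment; cpd + TNF alpha 10 pM final, 5 h 37 C; LiveBLAzer 2 h RT; FRET 460/530 nm, ex 405 nm.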
On the technique in general: Quantitative high-throughput screening tests each substance at several concentrations.

Experiment [2] can be described thus: qHTS Assay for Identification of Small Molecule Antagonists for NFkB Signaling Pathway. (AID 624479; calls by dose curve;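 note: pathway stimulated with TNF alpha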; note: potency is the fitted concentration of half-maximal effect).
The nature of experiment [3]: Cell Proliferation Assay against the TMD8 Cell Line (AID 651645).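 Note: cells exposed to compound for 48 h before reading.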 The conditions noted are these: TMD8 DLBCL cell line proliferation/viability; at 46.1 µM (top of the series) unless noted. The essentials: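 Cell viability of the ABC DLBCL line TMD8 is measured by CellTiter-Glo luminescence following a 48-hour incubation with compound. Percent activity uses DMSO as 100% and 9.2 uM bortezomib (final) as 0%.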

Experiment [4] in a line: Cell Proliferation Assay against the HBL1 Cell Line (AID 651646).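 Note: cells exposed to compound for 48 h before reading.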 The conditions noted are these: HBL1 DLBCL cells; at 46.1 µM (top of the series) unless noted. The essentials:
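500 log-phase HBL1 cells per well in phenol red-free RPMI with 5% FBS were treated with compounds for 48 h at 37 °C, 5% CO2. Viability was read by CellTiter-Glo luminescence, normalized to DMSO (100%) and 9.2 uM bortezomib final (0%).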

Experiment [5] in a line: Cell Proliferation Assay against the TMD8 Cell Line (Caspase readout at 8 hrs) (AID 651713).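 Note: 0% = DMSO and 100% = 9.2 µM bortezomib caspase signal.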 The essentials:
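Seed log-phase TMD8 cells, add compound by pin tool, incubate 8 h at 37C under 5% CO2, equilibrate to room temperature, add Caspase-Glo, wait 15 min, read luminescence; percent activity uses DMSO and 9.2 uM bortezomib controls.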

For experiment [6], the target named is Tyrosine-protein kinase Yes (Homo sapiens) (UniProt P07947). In words: qHTS for small molecule inhibitors of Yes1 kinase: Primary Screen (AID 686947). Note: nearly all actives have a fitted effect of over 60% in size. Note: potency is the fitted concentration of half-maximal effect. The essentials: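 Yes1 (4 nM) preincubated 20 min with compound, then 60 min room-temperature reaction with 0.1 mM ATP and 0.3 mg/mL poly(E4Y) in pH 7.5 Tris, 10 mM MgCl2. ADP measured by ADP-Glo luminescence, normalised to enzyme/no-enzyme controls.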

A short description of experiment [7]: qHTS for small molecule inhibitors of Yes1 kinase: Counter Assay (AID 686950).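 Note: no kinase present so only ADP-Glo detection of a fixed ADP amount is tested; luminescence from ADP-Glo reporting ADP in a fixed ATP and ADP mixture; 0% = DMSO wells with ATP plus ADP and -100% = ATP-only wells without ADP.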 In short, it runs like this: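 Enzyme-free ADP-Glo interference check: compounds were preincubated 20 min in buffer, then an ATP/ADP mix (0.08 mM ATP, 0.02 mM ADP final) was added for 60 min at room temperature before two-step ADP-Glo luminescence detection.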
Experiment [8] in a line: Cell Proliferation Assay against the TMD8 Cell Line (Caspase readout at 16 hrs) (AID 651712). In short, it runs like this: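 TMD8 cells (500/well) in phenol-red-free RPMI with glutamine, 5% FBS, were exposed to compounds for 16 h at 37 °C. Caspase 3/7 activation was read by Caspase-Glo luminescence; percent activity normalised to DMSO (0%) and 9.2 uM bortezomib final (100%).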

Experiment [9] deals with Arylsulfatase A (Homo sapiens) (UniProt P15289). In words: qHTS screen for enhancers of Arylsulfatase A (ASA1): LOPAC Validation Assay (AID 720538). Note: 0% is about no effect. The conditions noted are these: outcome: dose series up to 57.5 µM. The essentials: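 Cell-based enhancement test: residual ASA activity in SV40-transformed I179S patient fibroblasts is measured by pNCS turnover (0.5mM final, 14h, room temperature) following 48h compound incubation; higher fluorescence indicates activation.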

Experiment [10] can be described thus: qHTS for compounds that reverse cellular toxicity of Amyloid beta (A-beta) peptide in yeast: LOPAC Validation Assay (AID 720559).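 Note: plate controls were DMSO for no effect and equimolar ferric chloride plus clioquinol rescue for full effect.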 In short, it runs like this: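 Here, A-beta-toxic yeast grow with test compounds at 30 C for 48 hr before optical density at 600 nm is recorded; data are normalized against DMSO and the FeCl3-clioquinol control.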
Experiment [11] is described as follows: qHTS for Activators of Parkin Expression: LOPAC Validation Assay (NLuc Reporter) (AID 720572;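 note: 0% = DMSO and 100% = positive control compound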). The essentials: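 Neuronal line stably carrying a FLuc/NLuc coincidence reporter under the Parkin promoter, seeded 24 h, then dosed in 7-point series for 24 h at 37 C. NLuc luminescence read after FLuc; normalized to DMSO and positive control (100%).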

Sequence of Tyrosine-protein kinase Yes (Homo sapiens) (P07947 whole entry, looked up): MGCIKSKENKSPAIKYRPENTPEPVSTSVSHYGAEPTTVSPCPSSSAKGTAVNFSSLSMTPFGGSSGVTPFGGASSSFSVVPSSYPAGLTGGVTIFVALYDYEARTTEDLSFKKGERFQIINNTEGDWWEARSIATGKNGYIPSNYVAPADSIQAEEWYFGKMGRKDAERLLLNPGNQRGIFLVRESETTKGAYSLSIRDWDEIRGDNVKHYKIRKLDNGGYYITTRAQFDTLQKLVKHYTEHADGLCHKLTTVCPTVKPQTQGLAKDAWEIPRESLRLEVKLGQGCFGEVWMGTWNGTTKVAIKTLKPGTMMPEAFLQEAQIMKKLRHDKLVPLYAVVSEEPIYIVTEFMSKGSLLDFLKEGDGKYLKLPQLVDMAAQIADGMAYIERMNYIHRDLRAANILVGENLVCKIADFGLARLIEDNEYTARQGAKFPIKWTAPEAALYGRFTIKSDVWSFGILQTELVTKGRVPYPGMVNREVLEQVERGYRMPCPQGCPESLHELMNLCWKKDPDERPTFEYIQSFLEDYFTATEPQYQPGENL
Sequence of Arylsulfatase A (Homo sapiens) (P15289 whole entry, looked up): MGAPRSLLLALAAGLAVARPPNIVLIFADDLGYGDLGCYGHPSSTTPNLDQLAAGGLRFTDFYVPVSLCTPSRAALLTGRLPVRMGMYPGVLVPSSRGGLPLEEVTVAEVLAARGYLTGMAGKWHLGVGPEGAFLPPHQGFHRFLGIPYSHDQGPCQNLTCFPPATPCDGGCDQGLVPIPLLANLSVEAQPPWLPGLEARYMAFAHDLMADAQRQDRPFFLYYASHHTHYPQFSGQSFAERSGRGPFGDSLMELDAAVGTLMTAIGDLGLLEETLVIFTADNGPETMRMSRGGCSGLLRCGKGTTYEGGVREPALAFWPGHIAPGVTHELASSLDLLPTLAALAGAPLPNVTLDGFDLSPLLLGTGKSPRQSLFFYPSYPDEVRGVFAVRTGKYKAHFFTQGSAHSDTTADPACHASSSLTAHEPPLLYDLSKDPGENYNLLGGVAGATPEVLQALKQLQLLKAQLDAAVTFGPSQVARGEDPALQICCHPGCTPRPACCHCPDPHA

Turning to `O=C(c1cc(Cc2n[nH]c(=O)c3ccccc23)ccc1F)N1CCN(C(=O)C2CC2)CC1`, the molecule was classed as inactive in [1] and in experiment [7]. For the same molecule, the Potency entry in experiment [2], in experiment [5] and in experiment [6] was “inactive” in each case. For the same molecule, in [3], the viability (% of control) came out at 58.9%. Further, in experiment [4], the viability, percent of control came to 64.8%.

Consider `COc1cc(F)c(F)c(Nc2ccc(I)cc2F)c1NS(=O)(=O)C1(C[C@H](O)CO)CC1`, for which the call in experiment [1] and in experiment [7] was inactive. For the same molecule, the Potency in experiment [2] is 5.95 µM (active). In addition, in experiment [3], the viability (% of control) came out at 69.3%. Besides, in [4], the viability, percent of control was 62.4%. Moreover, the Potency result in [5] was “inactive”.

In the case of `CCCS(=O)(=O)Nc1ccc(F)c(C(=O)c2c[nH]c3ncc(-c4ccc(Cl)cc4)cc23)c1F`, the molecule was classed as inactive in experiment [1] and in experiment [7]. Further, the Potency in [2] is 16.8 µM (active); in experiment [6] it was 1.37 µM (active). Moreover, the viability (% of control) in experiment [3] turned out to be 41.4%. In [4], the viability, percent of control is 4.32%. In experiment [5], the Potency result is “inactive”.

For the molecule `CC(C)C[C@H](NC(=O)[C@@H](O)[C@H](N)Cc1ccccc1)C(=O)O`, the call in [1], in experiment [7], in [9] and in [10] was inactive. For the same molecule, the Potency result in [2], in experiment [8], in experiment [5] and in experiment [11] was “inactive” in each case. Further, the viability (% of control) in experiment [3] worked out at 89.3%. The viability, percent of control in experiment [4] was determined as 106%.

Take `COc1ccc(-c2ccc3c(N4CCOC[C@H]4C)nc(N4CCOC[C@H]4C)nc3n2)cc1CO`: the molecule was called inactive in experiment [1] and in experiment [7]. In addition, the Potency entry in experiment [2], in [5] and in experiment [6] was “inactive” each time. In addition, the viability (% of control) in experiment [3] came to 25%. Moreover, the viability, percent of control in [4] came to 57.8%.

Regarding `C[C@@H]1CN(Cc2ccc(F)cc2)[C@@H](C)CN1C(=O)c1cc2c(C(=O)C(=O)N(C)C)cn(C)c2cc1Cl`, the call in experiment [1] and in experiment [7] was inactive. Besides, the Potency entry in [2], in [5] and in experiment [6] was “inactive” each time. Moreover, in [3], the viability (% of control) came out at 61.8%. Moreover, the viability, percent of control in experiment [4] stood at 78.3%.

On to `CC(C)c1onc(-c2c(Cl)cccc2Cl)c1COc1ccc(/C=C/c2cccc(C(=O)O)c2)c(Cl)c1`, for which the molecule was called inactive in experiment [1] and in experiment [7]. For the same molecule, in experiment [2], the Potency is 21.1 µM (active). Besides, the viability (% of control) in experiment [3] amounted to 89.6%. Also, in experiment [4], the viability, percent of control is 75.2%. The Potency entry in experiment [5] was “inactive”.

For `CN(C(=O)c1ccc(F)cc1C(F)(F)F)C1CCN(c2nnc(-c3ccnn3C)c3ccccc23)CC1`, the result in experiment [1] and in experiment [7] was inactive. Moreover, the Potency entry in experiment [2], in experiment [5] and in experiment [6] was “inactive” throughout. Further, the viability (% of control) in experiment [3] stood at 70.8%. Besides, the viability, percent of control in experiment [4] amounted to 65.3%.

Regarding `O=C(NOC[C@H](O)CO)c1ccc(F)c(F)c1Nc1ccc(I)cc1F`, the call in experiment [1] and in experiment [7] was inactive. Further, the Potency entry in [2], in [8], in experiment [5] and in [6] was “inactive” in each case. Further, the viability (% of control) in [3] is 79.1%.

In the case of `COCC(=O)NCC=Cc1ccc2ncnc(Nc3ccc(Oc4ccc(C)nc4)c(C)c3)c2c1`, the molecule was classed as inactive in [1] and in [7]. Moreover, the Potency was 10.6 µM (active) in experiment [2] and 5.47 µM (active) in experiment [6]. Besides, the viability (% of control) in experiment [3] turned out to be 28.1%. Besides, the viability, percent of control in experiment [4] was determined as 41.4%. Moreover, the Potency entry in experiment [8] is “inactive”.

Take `O=C(Nc1nc2ccccc2n1CCN1CCOCC1)c1cccc([N+](=O)[O-])c1`: the call in experiment [1], in [7], in [9] and in experiment [10] was inactive. For the same molecule, in experiment [2], the Potency was 2.66 µM (active). The viability (% of control) in experiment [3] stood at 77.2%. In addition, the viability, percent of control in experiment [4] stood at 89.4%. The Potency result in experiment [8], in [6] and in experiment [11] was “inactive” in each case.

As to `CN(C)c1ccc(Nc2nc(N)n(C(=O)c3c(F)cccc3F)n2)cc1`, the call in [1] and in experiment [7] was inactive. Moreover, the Potency in experiment [2] was 14.9 µM (active); in experiment [6], 0.772 µM (active). The viability (% of control) in experiment [3] came out at 28.9%. The viability, percent of control in experiment [4] was found to be 46.5%. In [5], the Potency result was “inactive”.

Values taken from PubChem BioAssay (NCATS).
